TDP1 cell noCPT – qHTS for Inhibitors of human tyrosyl-DNA phosphodiesterase 1 (TDP1): qHTS in cells in absence of CPT; DT40 Tdp1-/- hTDP1 cells, no CPT, ATP luminescence, 48 h; Potency, µM (top dose mostly 46.2 µM), inactives show at the highest dose activity change, negative = growth inhibition, most hits filed as inhibitors; hit rate 15% among 420,000; note: potency is the fitted concentration of half-maximal effect; nearly all actives have a fitted effect of over 55% in size
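Compound effects on proliferation are scored in DT40 Tdp1-/-;hTDP1 cells in the absence of CPT. ATP levels (CellTiter-Glo luminescence) are recorded after a ≥48 hr, 37 °C incubation.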
TDP1 cell CPT – qHTS for Inhibitors of human tyrosyl-DNA phosphodiesterase 1 (TDP1): qHTS in cells in presence of CPT; hit rate 12% among 420,000; chicken DT40 Tdp1-/-;hTDP1 cells + 20 nM CPT, ATP luminescence, 48 h; AID 686979, 2013; Potency, µM (series often up to 46.2 µM), for the others: at the top dose activity change, negative = growth inhibition, hits mostly inhibitors; note: potency is the fitted concentration of half-maximal effect; nearly all actives have a fitted effect of over 55% in size
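Chicken DT40 Tdp1-/- cells stably complemented with human TDP1 were seeded at 400 cells/well in medium containing 20 nM camptothecin, exposed to pin-transferred compounds, and grown at 37 °C for at least 48 hr. Viability was read as ATP luminescence.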
ELG1 repair inh – qHTS screen for small molecules that inhibit ELG1-dependent DNA repair in human embryonic kidney (HEK293T) cells expressing luciferase-tagged ELG1; HEK293T ELG1-luciferase reporter, luminescence, 16 h; DNA damage induced by 5-fluorouridine; Potency, µM (top dose mostly 46.1 µM), inactives show top-dose activity change, negative = inhibition, actives largely listed as inhibitors; hit rate 2.3% among 330,000; note: potency is the fitted concentration of half-maximal effect; nearly all actives have a fitted effect of over 55% in size
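Quantitative HTS, concentration-response format. 2,000 cells/well co-treated with 5-fluorouridine and compound, 16 hr in 5% CO2 at 37 °C; ONE-Glo luminescence read after 30 min.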
RORg inh – qHTS for inhibitors of ROR gamma transcriptional activity; hit rate 5.4% among 310,000; Potency, µM (doses to about 53.6 µM), for inactives: at the highest dose activity change, negative = inhibition, most hits filed as inhibitors; Drosophila S2 Gal4-RORgamma UAS-luciferase reporter, 20 h; AID 2551, 2010; note: potency is the fitted concentration of half-maximal effect; nearly all actives have a fitted effect of over 60% in size
Target sequence (P51450 whole entry, looked up, the tested form may be a part): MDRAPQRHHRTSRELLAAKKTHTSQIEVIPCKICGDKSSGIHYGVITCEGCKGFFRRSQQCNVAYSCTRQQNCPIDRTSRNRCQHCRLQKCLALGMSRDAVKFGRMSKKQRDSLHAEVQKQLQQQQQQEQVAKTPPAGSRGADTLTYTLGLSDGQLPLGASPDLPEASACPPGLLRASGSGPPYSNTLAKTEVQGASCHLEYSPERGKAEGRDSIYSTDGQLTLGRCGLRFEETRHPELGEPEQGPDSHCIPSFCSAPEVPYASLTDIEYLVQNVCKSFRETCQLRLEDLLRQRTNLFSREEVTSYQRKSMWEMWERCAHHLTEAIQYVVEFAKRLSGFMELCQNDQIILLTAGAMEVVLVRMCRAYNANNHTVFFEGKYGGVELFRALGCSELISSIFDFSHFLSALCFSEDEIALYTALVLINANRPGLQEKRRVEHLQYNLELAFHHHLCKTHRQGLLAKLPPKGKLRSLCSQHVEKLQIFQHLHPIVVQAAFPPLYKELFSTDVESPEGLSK
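In this cell-based reporter format, copper sulfate (700 uM final) drives Gal4–ROR gamma fusion expression from a metallothionein promoter in Drosophila Schneider cells; compounds preincubated 1 hr, reporter read after 20 hr at ambient temperature.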
VP16 counter – VP16 counterscreen qHTS for inhibitors of ROR gamma transcriptional activity. Drosophila S2 Gal4-VP16 UAS-luciferase, luminescence, 20 h. Potency, µM (series often up to 53.6 µM), for inactives: top-dose activity, negative = inhibition, most hits filed as inhibitors. hit rate 3.5% among 310,000;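 note: Gal4-VP16 expression switched on by copper sulfate through the metallothionein promoter; potency is the fitted concentration of half-maximal effect; nearly all actives have a fitted effect of over 50% in size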
IL-1B inflam inh – qHTS for Inhibitors of Inflammasome Signaling: IL-1-beta AlphaLISA Primary Screen | AID 743279, 2014 | THP-1 LPS/ATP IL-1B secretion, AlphaLISA, 16 h; active compounds read low | hit rate 4.7% among 360,000 | activity change, % at 57.5 µM; in the data active = activity change below about -50%; inconclusive = mostly about -30% to -49%
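Secreted IL-1B measured by AlphaLISA bead assay after 16 h compound exposure of THP-1 cells; compounds (final up to 57.5 uM) added 1 h before LPS (250 ng/mL) and ATP (1.25 mM) stimulation; lower signal means less secretion.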
Numbers without * were called inactive; ? = inconclusive; nt = no result shown; ! = not confirmed by another sample; [ ] = remark or other dose. A selection: hits, their analogues and other compounds. The true share with any hit is near 21%. Unless noted, calls come from the whole dose curve; as a rule, active = well fitted curve in the direction sought with a large enough effect; inconclusive = small, poorly fitted or top-dose-only effect, or another doubt; inactive = no such curve, though single readings can be large; an effect the other way counts as inactive or inconclusive. % is set by controls: 0 for no effect and ±100 for the full control effect.

SMILES	TDP1 cell noCPT	TDP1 cell CPT	ELG1 repair inh	RORg inh	VP16 counter	IL-1B inflam inh
CC(C)N1C[C@@H](Sc2ccccn2)C[C@H]1C(=O)Nc1ccc2c(c1)Nc1ccccc1CC2	-10%	11%[9.04 µM]	nt	nt	nt	nt
CCOc1ccc(NC(=O)Nc2ccc3nsnc3c2)cc1	?	?	?	?	-7%	?
C/C(=N\Nc1nc(N2CCCCC2)nc(N2CCOCC2)n1)c1ccccc1O	21µM*	?	?	3%	-4%	-86*
S=c1nc[nH]c2c1cnn2-c1ccccc1	5%	-6%	?	3.5µM*	4µM*	-3
COc1ccc(-c2nc(C#N)c(NC(C)c3ccccc3)o2)cc1OC (stereo not drawn)	16µM*	?	?	?	-3%	?
COc1cc2nc(CN(C)Cc3ccc(Cl)cc3)[nH]c(=O)c2cc1OC	26µM*	?	-25%	-16%	6%	42
CCCCCCCCN1C(=O)[C@H](CC(=O)NCCC(C)C)C[C@@]2(C(=O)OCC)CCC=C12	21µM*	21µM*	nt	nt	nt	9
CCN(Cc1nc(-c2ccc(Cl)cc2)no1)CC1CCCO1 (stereo not drawn)	?	-19%	3%	20%	4%	-14
COc1cccc(OCCCn2c(-c3ccc(Cl)cc3)nc3ccccc3c2=O)c1	-16%	-14%	nt	nt	nt	nt
CN(C)CCCN(C(=O)c1ccc(S(=O)(=O)N2CCOCC2)cc1)c1nc2ccc(F)cc2s1	-2%	-6%	?	3%	-5%	-12
COc1ccc(N2C(=O)CC(N3CCC(O)(c4ccc(Br)cc4)CC3)C2=O)cc1 (stereo not drawn)	?	18µM*	2%	?	3%	29
CCOC(=O)c1c(NC(=O)CSc2nc3ccccc3s2)sc(C)c1C	?	16µM*	-4%	-22%	-4%	-2
Cc1ccc(S(=O)(=O)N2CCCCC2)cc1NC(=O)c1ccco1	-24%	-12%	nt	nt	nt	-17
O=C(COc1ncnc2ccc(Br)cc12)NCc1ccco1	-29%	?	-19%	-10%	-7%	37
CCN(CC)CCOC(=O)c1ccc(NC(=O)c2cc3c(=O)n(CC)c4ccccc4c3s2)cc1	5.2µM*	5.2µM*	nt	nt	nt	nt
CCOC(=O)c1ccc(NC(=O)c2ccccc2)cc1	-15%	-14%	?	34%	4%	?
CCC(C)Sc1cccc(-c2nc3cc(C)ccn3c2NC2CCCCC2)c1 (stereo not drawn)	15µM*	16µM*	-10%	nt	nt	-82*!
c1ccc(C[C@H]2CN=C(Nc3ccccc3)N2CC2CCC2)cc1	?	?	-20%	nt	nt	-9
O=C(Cc1ccc(S(=O)(=O)N2CCOCC2)s1)N1CCN(c2cccc(C(F)(F)F)c2)CC1	3.7µM*	7.3µM*	?	45%	?	8
O=C1C2C3C=CC(CNS(=O)(=O)c4ccccc4[N+](=O)[O-])(O3)C2C(=O)N1c1ccccc1 (stereo not drawn)	-3%	?	-19%	?	11µM*	0
CC(C)CNC(=O)C1(C)CCCN1C(=O)Cc1cccc2ccccc12 (stereo not drawn)	8.2µM*	9.2µM*	nt	nt	nt	35
Cn1ccc2c(OCC(=O)Nc3ccc([N+](=O)[O-])cc3)cccc2c1=O	?	-29%	nt	nt	nt	nt
O=C(Nc1nc(-c2ccccn2)cs1)C1COc2ccccc2O1 (stereo not drawn)	5.2µM*	3.3µM*	12%	0.89µM*	0.2µM*	94
CC1CCCN(C(=O)c2ccc3nc[nH]c3c2)C1 (stereo not drawn)	-4%	-5%	1%	1%	6%	-2
CSCCC(NC(=O)c1ccccc1Br)C(=O)N1CCN(C/C=C/c2ccccc2)CC1 (stereo not drawn)	?	2.6µM*	nt	nt	nt	-12
SMILES	TDP1 cell noCPT	TDP1 cell CPT	ELG1 repair inh	RORg inh	VP16 counter	IL-1B inflam inh
O=C(Nc1ccc(-c2noc(-c3cccs3)n2)cc1)c1cccnc1	29µM*	?	?	?	-11%	?
COc1cc(=O)n2c(c1C(=O)N(C)Cc1ccsc1)CCN(Cc1c(C)nn(C)c1Cl)CC2	-5%	5%	nt	nt	nt	nt
Cc1csc(-c2cc(C(=O)NCc3ccc(F)cc3)n[nH]2)c1	?	?	nt	nt	nt	-26
CC12CCC(=O)N1C(C(=O)N1CCN(c3ccc(C(F)(F)F)cc3[N+](=O)[O-])CC1)CS2 (stereo not drawn)	26µM*	21µM*	?	0%	-8%	0
O=C(COc1ccc(Cl)cc1Cl)N/N=C/c1ccc[nH]1	?	?	?	2.8µM*	4.5µM*	-8
O=C(Nc1ccc2oc(=O)ccc2c1)c1ccc(-c2cccc([N+](=O)[O-])c2)o1	7.3µM*	8.2µM*	?	33%	-1%	6
COc1ccc2[nH]c3c(c2c1)CCN1C(=O)N([C@@H](C)C(=O)NC2CCN(Cc4ccccc4)CC2)C(=O)[C@]31C	16µM*	16µM*	-12%	-5%	-5%	-22
COc1ccc(-c2cc(C(=O)N3CCN(c4ccccc4)CC3)c3ccccc3n2)cc1	4.6µM*	3.3µM*	-24%	33%	-5%	97
Oc1ccc(Br)cc1/C=N/n1c(-c2ccccc2)n[nH]c1=S	-28%	-3%	-4%	nt	nt	-7
Cc1ccc(-c2nc3ccccc3[nH]2)cc1NC(=O)COc1ccc(Cl)cc1Cl	5.2µM*	6.5µM*	nt	nt	nt	nt
CC(=O)c1cccc(NC(=O)CSc2nc(C3CC3)nc3ccccc23)c1	16µM*	?	-15%	28%	16%	-96*
COc1cc(NC2c3ccccc3C(=O)N2Cc2ccc3c(c2)OCO3)cc(OC)c1OC (stereo not drawn)	?	-7%	-10%	17%	6%	-7
Cc1ccc(NC(=O)CCn2nc(C)cc2C)cc1	-4%	0%	10%	26%	12%	13
COc1ccc(CNC(=O)c2ccc(N(C)S(=O)(=O)c3ccc(C)cc3)cc2)cc1	?	?	21µM*	-11%	-1%	-1
CCN(CC)c1ccc(/C=N/NC(=O)C(O)(c2ccccc2)c2ccccc2)o1	nt	nt	-16%	5.6µM*	4µM*	nt
CCOC(=O)C(CC)n1cnc2c(cnn2-c2ccc(Cl)cc2)c1=O (stereo not drawn)	18µM*	?	?	24%	-8%	15
Cc1ccc(NC(=O)C2CC(=O)N(c3ccc(OC(C)C)cc3)C2)cc1 (stereo not drawn)	-17%	?	nt	nt	nt	nt

Source: PubChem
